# Results published in PubChem BioAssay AID504834 (National Center for Advancing Translational Sciences (NCATS), 2011).
# In all, about 320,000 compounds went through this assay and about 22,000 (6.9%) were called active. Inconclusive results (about 27%) are left out. This excerpt belongs to a sample that is enriched for actives. Unmarked numbers belong to inactive results. Calls follow the shape of the dose curve; as a rule, active = well fitted inhibition curve with a large enough effect; inconclusive = small, poorly fitted or top-dose-only effect, or another doubt; inactive = no such curve, though single readings can be large or run the other way.
# Experiment: Primary qHTS for delayed death inhibitors of the malarial parasite plastid, 96 hour incubation
# Details: P. falciparum luciferase reporter growth; series mostly up to 28.7 µM; activity change, negative = inhibition: at the top concentration
# Procedure, shortened: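 Readout is luminescence from an integrated firefly luciferase in P. falciparum. Red cells, 2% hematocrit and 0.05% parasitemia final, were cultured with compound through two parasite generations (96 hours) at 37 C, 5% CO2.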
# % is scaled to controls: 0 for no effect and ±100 for the full control effect; potency is read from the fitted curve at half-maximal effect.
Compound,"activity change, negative = inhibition [%]",Potency
Cc1cccc(N(Cc2ccccc2)C(=O)c2cc(S(=O)(=O)N3CCOCC3)ccc2F)c1,,11.7 µM (active)
O=S(=O)(Nc1ccc(-n2cnnn2)cc1)c1ccc(Cl)cc1,-0.496,
COc1cc(NC(=O)CSC(=S)N2CCCC2)c(OC)cc1Cl,-1.62,
O=C(c1cc(-c2ccco2)nc2ccccc12)N(Cc1nnc(-c2ccc(Cl)cc2)o1)C1CC1,,2.08 µM (active)
CNc1nc2c(C)cccn2c(=O)c1C=Nc1ccc(OC)cc1,29.5,
C=C(C)c1cccc(C(C)(C)NC(=O)NC2CCCC2)c1,-11.6,
Cn1cccc1C(=O)N1CCc2ccccc2C1,0.7,
Cc1nnc2n1N=C(c1ccc3c(c1)NC(=O)CO3)CS2,-25.6,
COC(=O)c1cccc(C(=O)N2CCCC(Nc3ccc4c(c3)OCCO4)C2)c1 (configuration not stated),-13.8,
COc1ccc([C@@H]2[C@@H]3C(=O)N(C(C)(C)C)C(=O)[C@@H]3[C@]3(Cc4ccccc4)C(=O)N(c4cccc(Br)c4)C(=O)N23)cc1,,1.65 µM (active)
NS(=O)(=O)c1ccc(CCNC(=O)CNC(=O)Cc2ccccc2)cc1,12.5,
COc1nc(OC)nc(N(C)CCO)n1,45.2,
O=C(CN1CCCCC1)Nc1ccccc1Cl,15.1,
Cc1n[nH]c(=O)c2c(NC(=O)COC(=O)c3ncc(Cl)c(Cl)c3Cl)oc(C)c12,22,
COc1ccc(C2/C(=C(/O)c3ccc4c(c3)CC(C)O4)C(=O)C(=O)N2Cc2ccncc2)cc1 (configuration not stated),3.97,
Cc1cccc(-c2ncc(CN3CCC(CO)(CCCc4ccccc4)CC3)cn2)c1,,9.28 µM (active)
CC1=C(C(=O)OC2CCCCC2)C(c2ccccc2F)NC(=O)N1 (configuration not stated),17.6,
CSc1ccc(C(=O)C2CCCN(C(=O)c3ccc(C)nc3)C2)cc1 (configuration not stated),-19.8,
O=C(c1ccc(OC2CCN(C/C=C/c3ccc(F)cc3)CC2)cc1)N1CCCCC1,27,
CC1CCN(S(=O)(=O)c2ccc3c(ccn3CC(=O)O)c2)CC1,-20.2,
O=C(Nc1cccc2ncccc12)c1ccc(-c2ccc(Cl)cc2Cl)o1,12.7,
O=C(NN1C(=O)C2C3C=CC(O3)C2C1=O)c1ccncc1 (configuration not stated),31.8,
CC1CCN(C2=NC(=O)/C(=C/c3cn[nH]c3-c3ccccc3)S2)CC1,,13.1 µM (active)
COCc1cc(C)n(CC(=O)NCC2CCCO2)c(=O)c1C#N (configuration not stated),-2.85,
COCCNC(=O)c1ccc2c(c1)ncn2-c1ccc(C)c(Cl)c1,11.4,
O=C(C1CCN(C2CCN(Cc3ccc4cc(F)ccc4n3)CC2)CC1)N1CCCC1,16,

Compound,"activity change, negative = inhibition [%]",Potency
Nc1ccccc1Sc1ccc(C(F)(F)F)cc1[N+](=O)[O-],3.57,
COc1ccc(C2SCCN2S(=O)(=O)c2ccccc2)cc1OC (configuration not stated),31.4,
CCCCNC(=O)N(O)C1N(/N=C/c2ccccc2O)C(=S)SC1(C)C (configuration not stated),,3.29 µM (active)
CC(=O)Nc1cccc(C(=O)OCC(=O)Nc2nnc(-c3ccccc3)o2)c1,-0.187,
CCOC(=O)c1nnn(-c2nonc2OC)c1-c1ccccc1,-1.93,
CCOc1ccc(C)cc1S(=O)(=O)NC1CCCCCC1,-19.9,
COC(=O)c1ccc(-n2cnc3ccccc32)nc1,0,
CC1(C)CC(N2CCN(C(c3ccccc3)c3ccccc3)CC2)=CC(=[N+]2CCCCC2)C1,,0.415 µM (active)
Cc1cccc(OCC(O)CN2CCN(S(=O)(=O)c3ccc(C)cc3C)CC2)c1 (configuration not stated),,6.57 µM (active)
COc1ccccc1CNC(=O)COC(=O)CNS(=O)(=O)c1ccc(NC(C)=O)cc1,-14.5,
COc1ccc(Nc2nc(-c3ccccc3)cs2)cc1,8.91,
Cc1cc(C)c(CN2CCN(C(=O)Cn3ccc(NC(=O)OCc4ccccc4)nc3=O)CC2)c(C)c1,-25.9,
Cc1c(Cl)cccc1NC(=S)NCC(O)c1ccccc1 (configuration not stated),0,
Cc1ccnc(N2C(=O)c3ccc([N+](=O)[O-])cc3C2=O)c1,-15.9,
O=C(COc1ccc2ccc(=O)oc2c1)NCC(O)c1ccccc1 (configuration not stated),-26.5,
O=c1onc(-c2c(F)cccc2F)n1-c1ccccc1Cl,-7.75,
Cc1ccc(Cl)c(OCC(=O)N2CCc3ccccc3C2)c1,-26.9,
COc1ccc(N2CCN(C(=O)CN3C(=O)COc4ccccc43)CC2)cc1,2.23,
CCCN(CCC)c1nc2c(C)cccn2c(=O)c1/C=C1/SC(=S)N(Cc2ccco2)C1=O,,2.08 µM (active)
CSc1nc(C)nc(C2CC2)c1C#N,10.3,
COc1ccccc1CN1CCN(C(c2ccccc2)c2ccccc2)CC1,,8.28 µM (active)
CC(NC(=O)CSc1nc2c(cc1C#N)CN(C)CC2)c1ccccc1 (configuration not stated),58.3,
CC(C)C[C@H](CO)Nc1nc(N(C)c2cccc(Cl)c2)c2ncn(C(C)C)c2n1,,13.1 µM (active)
COc1cc2nc(Cl)nc(NCCO)c2cc1OC,1.36,
Cc1cc(NC(=O)c2ccco2)c(=O)n(Cc2c(F)cccc2Cl)c1,-11.1,
CCOC(=O)C1=C(O)/C(=C/c2ccc(OCC(=O)Nc3ccc(C)cc3)cc2)N=C1C,-6.91,
